Where “and” joins values, the source holds several entries; their conditions need not be identical. Equal entries are not always repeated. About 83,000 compounds went through this panel and 20% of them were active in at least one assay; those are over-represented in the sample as a whole.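 Each cell line was grown in a 96-well plate and treated with one concentration of compound for 48 hours. Values below 10 were considered active.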 Calls of active or inactive are those of the source.
tested on: HL-60(TB) leukemia; test: NCI-60 one-dose screen, 48 h (100 = growth as untreated, 0 = no growth, -100 = all killed); conditions: 10 µM unless noted

Row | SMILES | growth
1 | C=CC[Se]C(=O)Cc1c(C)n(C(=O)c2ccc(Cl)cc2)c2ccc(OC)cc12 | -53.3% (active)
2 | CC(=O)c1ccc(NCC(=O)Nc2ccccn2)cc1 | 109% (inactive)
3 | CS(=O)(=O)c1ccc(C(=O)N/N=C/c2ccccc2O)cc1 | 6.35% (active)
4 | O=C(O)C1C2C=CC(C2)C1C(=O)O (centres undefined) | 25.8% (inactive) and 104% (inactive)
5 | Cc1ccc(/C=N/Nc2nc(Nc3ccccc3)nc(-n3nc(C)cc3C)n2)cc1 | 53.3% (inactive)
6 | COC(=O)c1ccc2c(c1)nc(-c1cc3ccccc3[nH]c1=O)n2-c1cc(C(C)(C)C)[nH]n1 | -16.9% (active)
7 | CCCCCCCCCCCCNC(=O)[C@H]1CSC(c2ccsc2)N1 (some centres undefined) | -12.6% (active)
8 | CC1(C)CC2=C3C=C[C@@H]4[C@@]5(C)CCC(=O)C(C)(C)[C@@H]5CC[C@@]4(C)[C@]3(C)CC[C@@]2(C(=O)O)CC1=O | 66.8% (inactive)
9 | COc1cc(-c2csc(NC(=O)c3cc(-n4cnc(C)c4)cc(C(F)(F)F)c3)n2)cc(OC)c1OC | 61% (inactive)
10 | CN(C)CCCn1c2c(c3ncccc3c1=O)C(=O)c1ccccc1-2 | 45.6% (inactive)
11 | O=C(CCl)N1CCCc2ccccc21 | 93.3% (inactive)
12 | Cc1ccc(C(=O)Nc2ccccc2C(=O)N/N=C(\c2ccccc2)c2ccccn2)cc1 | 2.36% (active)
13 | O=C(O)CCC(=O)Nc1nnc(-c2ccccc2)s1 | 92.2% (inactive)
14 | Cc1ccc(C)c(C(O)(c2cc(C)ccc2C)C2(O)CCCCC2)c1 | 96.5% (inactive)
15 | COc1cc(-c2csc(NC(=O)Nc3ccc(Cl)cc3Cl)n2)cc(OC)c1OC | 17% (inactive)
16 | CCN(CC)CCCN1C(=O)c2c(c(C)c3c(oc4cc(O)ccc43)c2C)C1=O | -47.9% (active)
17 | COc1ccc(C(=O)c2nc3ccccc3n2CC(=O)c2ccc(Cl)cc2)cc1 | -13.2% (active)
18 | COc1cc(C2NC(=O)C(C#N)=C(Nc3cccc(C)c3)S2)ccc1O (centres undefined) | 84% (inactive)
19 | CC[C@@H]1NC(=O)[C@@H]2CCCCN2C(=O)[C@@H]2CCCN2C(=O)[C@@H](NC(=O)[C@H](Cc2cc(F)cc(F)c2)NC(=O)Nc2ccc(C3CC3)cc2F)[C@H](C)OC(=O)[C@@H]2C[C@@H](C)CN2C1=O | 5.69% (active)
20 | COc1ccc(-c2nc3sc(-c4ccc(OC)cc4)c(-c4ccc(OC)cc4)n3c2/C=C/c2ccc(C(C)C)cc2)cc1 | 97% (inactive)

Row | SMILES | growth
21 | O=C(CCc1nnc2sc(-c3ccc(Cl)cc3Cl)nn12)c1nc2ccccc2[nH]1 | 3.48% (active)
22 | C[C@]12CC[C@@H]3c4ccc(O)cc4CC[C@H]3[C@@H]1C[C@H](O)[C@@H]2O | 112% (inactive)
23 | COc1cnc2c(c1)C(=O)c1c-2n(CCCNCCO)c(=O)c2ccncc12 | 16.1% (inactive)
24 | NC1=NC(SCc2ccccc2CCl)c2ncn(Cc3ccccc3CCl)c2N1 (centres undefined) | -25.5% (active)
25 | C#CC(C)(O)c1ccc(Cl)cc1 (centres undefined) | 109% (inactive)
26 | CC#Cc1nc2ccccc2c(=O)[nH]1 | 11.4% (inactive)
27 | CCOC(=O)C(=Cc1cccc(Br)c1)C(=O)OCC | -6.91% (active)
28 | COc1ccc([N+](=O)[O-])cc1OC | 85.5% (inactive) and 99.2% (inactive)
29 | COc1ccc(C2C3=C(COC3=O)N(CCO)c3cc4c(cc32)OCCO4)cc1 (centres undefined) | 82.1% (inactive)
30 | O=C1CC(c2cccc(-c3cccnc3)c2)=Nc2ccc(Br)cc2N1 | 41.6% (inactive)
31 | CC(O)(CC(=O)CC(=O)c1ccccc1)c1ccccc1 (centres undefined) | 101% (inactive) and 90.1% (inactive)
32 | COc1ccc(C(O)c2ccccc2)cc1 (centres undefined) | 102% (inactive)
33 | COc1ccc2c(c1)C(=O)/C(=C/c1ccccn1)CC2 | 75.5% (inactive)
34 | CCCCCCCCCCCCCCCCNC(=S)N/N=C/c1ccc(O)cc1O | 49.9% (inactive)
35 | COc1cc(C(=O)N2CCN(c3ccccc3)CC2)c2ccccc2n1 | -1.74% (active)
36 | CCN(CC)CCOc1nc2cc(OC)c(OC)cc2c2c1-c1ccc(OC)cc1C2=O | 93.4% (inactive)
37 | NC1CCC(Nc2nc(NCc3ccc(-c4cccs4)nc3)c3ncn(C4CCCC4)c3n2)CC1 (centres undefined) | -29.7% (active)
38 | O=C(Nc1ccc(OS(=O)(=O)c2ccc(F)cc2)cc1)C1CCCCCC1 | 56.4% (inactive)
39 | Nc1ccccc1NC(=O)CCCCC(=O)Nc1ccc2c(c1)/C(=C/c1ccc[nH]1)C(=O)N2 | 89.6% (inactive)
